Data published in PubChem BioAssay AID1159580 (chemical genetic matrix, 2015).
Values joined by “and” are separate entries in the source; they are usually repeats but may differ in a detail not shown here. Equal values may be shown once. About 2,000 (36%) of roughly 5,500 compounds were called active. About 18% were inconclusive and are not listed. Cut-off read from the data, not from the text of the source: active = normalized growth mostly below about 0.91 (no sharp cut-off); inconclusive = no clear call, values can overlap the other calls; inactive = mostly above about 0.92. Some of the results follow.

Experiment: chemical genetic growth profiling, strain panel (AID 1159580);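 note: tested at 20 µM; growth read once vehicle control cultures reached saturation at 30 °C; 1 = growth at the plate median or of vehicle wells; lower values mean less growth of the strain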
Settings: S. cerevisiae deletion strains, growth OD

Measured: normalized growth

OCC(O)C(O)C(O)C(O)C(O)CO (configuration not stated)
inactive: locus YAL021C, strain ccr4, hits give low values 0.995 | locus YAL026C, strain drs2, hits give low values 0.991 | locus YAL030W, strain snc1, hits give low values 0.99 | locus YBL061C, strain skt5, hits give low values 0.989 | locus YBR009C, strain hhf1, hits give low values 1 | locus YBR021W, strain FUR4, hits give low values 1.02 | locus YBR023C, strain chs3, hits give low values 0.995 | locus YBR171W, strain sec66, hits give low values 0.991 | locus YBR229C, strain ROT2, hits give low values 0.96 | locus YBR231C, strain swc5, hits give low values 0.991 | locus YBR279W, strain paf1, hits give low values 0.991 | locus YCL011C, strain gbp2, hits give low values 0.999 | locus YCL016C, strain dcc1, hits give low values 0.989 | locus YCL029C, strain bik1, hits give low values 0.974 | locus YCL061C, strain MRC1, hits give low values 0.99 | locus YCL069W, strain vba3, hits give low values 1 | locus YCR088W, strain abp1, hits give low values 0.989 | locus YDL005C, strain med2, hits give low values 1 | locus YDL035C, strain GPR1, hits give low values 1.01 | locus YDL040C, strain nat1, hits give low values 0.982 | locus YDL074C, strain BRE1, hits give low values 1.05 | locus YDL101C, strain DUN1, hits give low values 1.01 | locus YDL185W, strain tfp1, hits give low values 0.954 | locus YDL192W, strain arf1, hits give low values 1 | locus YDR001C, strain nth1, hits give low values 0.99 | locus YDR069C, strain doa4, hits give low values 0.995 | locus YDR101C, strain arx1, hits give low values 0.974 | locus YDR137W, strain rgp1, hits give low values 1.02 | locus YDR159W, strain sac3, hits give low values 0.98 | locus YDR162C, strain NBP2, hits give low values 1 | locus YDR195W, strain ref2 0.965 | locus YDR297W, strain sur2, hits give low values 0.997 | locus YDR318W, strain mcm21, hits give low values 0.956 | locus YDR334W, strain swr1, hits give low values 0.987 | locus YDR335W, strain msn5, hits give low values 0.993 | locus YDR388W, hits give low values 0.985 | locus YDR392W, strain spt3, hits give low values 0.99 | locus YDR502C, strain sam2, hits give low values 1.01 | locus YEL003W, strain gim4, hits give low values 0.994 | locus YEL037C, strain rad23, hits give low values 0.992 | locus YEL061C, strain CIN8 (second series), hits give low values 0.979 | locus YEL061C, strain CIN8, hits give low values 0.993 | locus YER015W, strain faa2, hits give low values 0.994 | locus YER016W, strain bim1, hits give low values 0.983 | locus YER110C, hits give low values 0.97 | locus YER111C, strain swi4, hits give low values 0.989 | locus YER155C, strain BEM2 (second series), hits give low values 0.989 | locus YER155C, strain BEM2, hits give low values 1 | locus YER167W, strain BCK2, hits give low values 0.997 | locus YFR010W, strain ubp6, hits give low values 0.99 | locus YGL078C, strain dbp3, hits give low values 1.01 | locus YGL086W, strain mad1, hits give low values 1.01 | locus YGL167C, strain pmr1, hits give low values 0.996 | locus YGL173C, strain kem1, hits give low values 1 | locus YGL227W, strain vid30, hits give low values 0.992 | locus YGL240W, strain doc1, hits give low values 1 | locus YGL248W, strain PDE1, hits give low values 1.02 | locus YGL253W, strain hxk2, hits give low values 0.989 | locus YGR135W, strain pre9, hits give low values 1.05 | locus YGR252W, strain gcn5, hits give low values 1.1 | locus YHR013C, strain ard1, hits give low values 0.981 | locus YHR027C, strain rpn1, hits give low values 1 | locus YHR030C, strain SLT2, hits give low values 0.998 and 0.954 | locus YHR079C, strain IRE1 (second series), hits give low values 0.992 | locus YHR079C, strain IRE1, hits give low values 0.973 | locus YHR094C, strain hxt1, hits give low values 0.965 | locus YHR129C, strain ARP1, hits give low values 1.02 | locus YHR142W, strain chs7, hits give low values 0.995 | locus YHR200W, strain rpn10, hits give low values 0.991 | locus YIL066C, strain RNR3, hits give low values 0.995 | locus YIL073C, strain SPO22, hits give low values 1.07 | locus YIL125W, strain kgd1, hits give low values 0.967 | locus YIR030C, strain dcg1, hits give low values 1.01 | locus YJL092W, strain hpr5, hits give low values 0.993 | locus YJL095W, strain BCK1 (second series), hits give low values 0.993 | locus YJL095W, strain BCK1, hits give low values 1.09 and 0.974 | locus YJL115W, strain asf1, hits give low values 0.982 | locus YJL129C, strain trk1, hits give low values 1 | locus YJL134W, strain LCB3, hits give low values 0.985 | locus YJL154C, strain vps35, hits give low values 0.991 | locus YJL164C, strain tpk1, hits give low values 0.994 | locus YJL166W, strain qcr8, hits give low values 0.996 | locus YJL168C, strain set2, hits give low values 0.984 | locus YJL187C, strain SWE1 (second series), hits give low values 1.01 | locus YJL187C, strain SWE1, hits give low values 1 | locus YJR043C, strain POL32, hits give low values 1.02 | locus YJR066W, strain TOR1, hits give low values 0.927
